We go through six sequences from the supplement of paper PMC6555819.

Holding throughout (experiment): PBM binding z-score (relative to random genomic background probes); higher = stronger binding; sequences stand for … in GC…GCGATTGACAGCGTAGAATGAAGG
Assay [1] deals with FXR:RXRa (NR concentration 270 nM, RXRa partner concentration 90 nM). A digest of the protocol: (§1)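 Antibodies against each partner of ligand-free nuclear receptor dimers (one per run) detected binding on custom Agilent 4×180K protein-binding microarrays after 1 h incubation. The double-stranded probes had 34-nt variable regions carrying direct-repeat seeds, single-nucleotide variants, half-site ablations and random human genomic background sequences. Binding z-scores, from regression-normalized fluorescence, use the random background probes as reference.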

The test system of assay [2] is LXRa:RXRa (NR concentration 270 nM, RXRa partner concentration 90 nM). An outline of the steps: as §1
For assay [3], the system named is LXRa homodimer (NR concentration 270 nM). An outline of the steps: as §1
Assay [4] has as its system LXRb:RXRa (NR concentration 270 nM, RXRa partner concentration 90 nM). A digest of the protocol:
as §1

Assay [5] has as its system LXRb homodimer (NR concentration 270 nM). An outline of the steps: as §1
Assay [6] relates to PPARa:RXRa (NR concentration 270 nM, RXRa partner concentration 90 nM). An outline of the steps: as §1
Assay [7] relates to PPARg:RXRa (NR concentration 180 nM, RXRa partner concentration 90 nM). An outline of the steps: as §1
In assay [8] the test system is PPARg:RXRa 270nM:90nM, anti-RXR (NR concentration 270 nM, RXRa partner concentration 90 nM). An outline of the steps: as §1
Assay [9] deals with PPARg:RXRa 30nM:10nM, anti-RXR (NR concentration 30 nM, RXRa partner concentration 10 nM). A digest of the protocol:
as §1

The test system of assay [10] is PPARg:RXRa 90nM:30nM, anti-RXR (NR concentration 90 nM, RXRa partner concentration 30 nM). A digest of the protocol: as §1
Assay [11] has as its system PPARg:RXRa DBDmut IVT, anti-RXR (DBD mutation: RXRa K156A/R161A, NR concentration 270 nM, RXRa partner concentration 90 nM). A digest of the protocol:
as §1

For assay [12], the system named is PPARg:RXRa IVT, anti-PPARg (NR concentration 270 nM, RXRa partner concentration 90 nM). A digest of the protocol:
as §1

Assay [13] deals with PPARg DBDmut:RXRa IVT, anti-PPARg (DBD mutation: PPARg1 K132A/R137A, NR concentration 270 nM, RXRa partner concentration 90 nM). A digest of the protocol: as §1
Assay [14] has as its system PPARg DBDmut IVT, anti-PPARg (DBD mutation: PPARg1 K132A/R137A, NR concentration 270 nM). An outline of the steps: as §1
In assay [15] the test system is PPARg homodimer (NR concentration 180 nM). A digest of the protocol:
as §1

Assay [16] relates to PXR:RXRa (NR concentration 270 nM, RXRa partner concentration 90 nM). A digest of the protocol: as §1
Assay [17] deals with PXR homodimer (NR concentration 270 nM). An outline of the steps:
as §1

Assay [18] relates to RARa:RXR (NR concentration 270 nM, RXRa partner concentration 90 nM). A digest of the protocol: as §1
The test system of assay [19] is RARa homodimer (NR concentration 270 nM). An outline of the steps:
as §1

Assay [20] relates to RARb:RXRa (NR concentration 270 nM, RXRa partner concentration 90 nM). An outline of the steps:
as §1

As to TCTGCTAGGGCAGTTGGTCAGCTAACGAGCTGCC, the PBM binding z-score in assay [1] is -0.253; in assay [2], -0.634; in assay [3], -0.708; in [4] it was -0.857; in assay [5], -0.624; in assay [6], -0.359. The PBM binding z-score in [7] was -0.953; in assay [8], 0.135; in assay [9], 0.729; in [10], 0.414; in [11], 1.38; in assay [12] it was 0.996. The PBM binding z-score in assay [13] was -0.206; in [14], -0.384; in [15] it was -0.702; in [16], -0.671; in [17], -0.958; in [18] it was -0.138. In addition, the PBM binding z-score is -1.3 in assay [19] and 1.14 in assay [20].
For the sequence CCTCGGAGGACAGAAGGTCAGAGATGTCCGCTTT, the PBM binding z-score in [1] was 0.986; in assay [2], 1.24; in assay [3], 0.141; in assay [4], 0.889; in assay [5] it was -0.867; in assay [6], 1.55. Further, the PBM binding z-score in assay [7] was 0.383; in assay [8] it was 0.542; in [9], -0.288; in assay [10], 0.432; in [11], -0.271; in assay [12] it was 0.124. Also, the PBM binding z-score is -1.91 in assay [13]; -1.27 in assay [14]; 1.03 in assay [15]; 1.41 in assay [16]; 0.164 in assay [17]; 1.93 in [18]. The PBM binding z-score in assay [19] worked out at 0.613; in [20], 3.01.
For ATATGCAGGTTACATCCGGGTCATTCAGGCTATG, the PBM binding z-score in [1] was found to be 2.7; in assay [2] it was 4.82; in assay [3] it was 0.974; in assay [4] it was 2.99; in [5] it was 0.382; in assay [6], 3.53. Also, the PBM binding z-score in assay [7] was 2.58; in assay [8] it was 2.61; in assay [9], 0.935; in [10] it was 1.49; in [11] it was 3.86; in assay [12], 4.01. The PBM binding z-score came out at 0.813 in assay [13]; 1.04 in [14]; 1.59 in assay [15]; 3.71 in assay [16]; 1.94 in [17]; 3.45 in assay [18]. Further, the PBM binding z-score in assay [19] is 0.262; in assay [20], 2.34.
CTCGAAAGGTCGTGCTCAGGTGAGTATCCCAAAC: the PBM binding z-score is 4.79 in assay [1]; 3.79 in [2]; 0.264 in [3]; 3.34 in assay [4]; 0.35 in assay [5]; 4.61 in assay [6]. Besides, the PBM binding z-score in assay [7] came to 2.17; in assay [8], 3.89; in [9], 0.803; in assay [10] it was 2.2; in assay [11] it was 0.866; in assay [12], 1.8. Besides, the PBM binding z-score in assay [13] is 0.243; in assay [14] it was -0.461; in [15] it was 1.25; in [16], 3.1; in [17], 0.327; in assay [18] it was 3.67. The PBM binding z-score in assay [19] is -0.0794; in assay [20] it was 3.83.
As to ACCTCTAGGTAAAAGTTCAGTGAATCCCGAGGAT, the PBM binding z-score in assay [1] is 0.332; in assay [2] it was 0.842; in [3], 0.847; in assay [4] it was 0.401; in [5], -0.0602; in assay [6], 3.58. In addition, the PBM binding z-score in assay [7] was 7.09; in [8], 7.47; in assay [9] it was 6.26; in [10], 8.74; in [11], 2.11; in assay [12] it was 3.3. In addition, the PBM binding z-score in assay [13] was 0.37; in [14], 0.231; in assay [15], 0.975; in assay [16] it was 1.54; in [17], 1.16; in [18], 1.11. In addition, the values for the PBM binding z-score in assay [19] and in assay [20] were 0.0645 and 2.08, respectively.
With ACTATTAATTGACTTAGGGCAACCGATACGACGC, the PBM binding z-score in [1] is 0.0871; in assay [2], 0.356; in assay [3], 1.02; in [4], 0.353; in assay [5], 1.25; in [6], 0.0941. Moreover, the PBM binding z-score in assay [7] is 1.05; in [8], 0.505; in assay [9] it was 0.559; in assay [10] it was 0.814; in assay [11], 0.595; in assay [12], 0.509. In addition, the PBM binding z-score in [13] was found to be 0.998; in [14], 1.47; in [15], 1.74; in assay [16], 0.334; in [17], 1.65; in assay [18], 0.245. The figures for the PBM binding z-score in [19] and in assay [20] were 2.46 and 0.883, respectively.
